Assay results reported in PubChem BioAssay AID743130 (Broad Institute, 2013).
Where “and” joins values, the source holds several entries; their conditions need not be identical. Equal values may be shown once. Calls of active or inactive are those of the source.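 Rule for the calls: active = fitted curve rises past 20% activation at a concentration no higher than the top valid tested dose; inactive = activity opposite to the expected signal increase, and the rest.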

Assay: Rlm1 cell wall stress reporter activators, dose response, S. cerevisiae reporter strain, C. neoformans project, dry powder (AID 743130)
Conditions: S. cerevisiae Rlm1-lacZ reporter, luminescence, 4 h, stronger effect = higher value; at 35 µM unless noted

Maximal activation, inactive:
CCOC(=O)c1c(NC(=O)CNCCN(C)C)sc(C)c1-c1ccccc1 -3% [at 2.1 µM], CCOC(=O)c1c(-c2ccc(C(C)(C)C)cc2)csc1NC(=O)CN1CCN(C)CC1 6.67% [at 16 µM], Fc1cccc2c1[nH]c(=S)n2CCOc1ccccc1 -3.67% [at 8 µM], Cc1cccc(OCCn2c(=S)[nH]c3cc(C(F)(F)F)ccc32)c1 -9% [at 16 µM], COC(=O)C1=C(C)N(Cc2ccc(Br)cc2)C(=S)NC1c1ccc(OC)cc1 (centres undefined) 5.5% [at 0.26 µM], CCOC(=O)c1c(NC(=O)CN2CCN(C)CC2)sc(C)c1-c1ccc(C)cc1 5.75%, Cc1ccc(OCCn2c(=S)[nH]c3ccccc32)cc1 -4.62%, COC(=O)C1=C(C)N(Cc2ccc(Cl)cc2)C(=S)NC1c1ccc(Br)cc1 (centres undefined) 9% [at 2.1 µM], CCOC(=O)c1c(-c2ccc(OC)cc2)csc1NC(=O)CN(C)CC(=O)N(C)C -2.31% [at 4.2 µM], S=c1[nH]c2cccc(Cl)c2n1CCOc1ccccc1 -2.44%, S=c1[nH]c2ccccc2n1CCOc1ccccc1 3.85% [at 4.2 µM], CCOC(=O)c1c(-c2ccc(F)cc2)csc1NC(=O)CN1CCN(C)CC1 8.68% [at 16 µM], O=c1[nH]c2ccccc2n1CCOc1ccccc1 6.24% [at 2.1 µM] and 3.18% [at 2.1 µM], COC(=O)C1=C(C)N(Cc2ccccc2)C(=S)NC1c1ccc(Br)cc1 (centres undefined) 6.99% [at 8 µM], c1ccc(OCCn2cnc3ccccc32)cc1 -5.78% [at 1 µM], COC(=O)C1=C(C)N(Cc2ccc(F)cc2)C(=S)NC1c1cccc(F)c1 (centres undefined) 3.69%, CCOC(=O)c1c(-c2ccc(-c3ccccc3)cc2)csc1NC(=O)CNCCN(C)C -12.6%, CCOC(=O)c1c(-c2ccc(F)cc2)csc1NC(=O)CN1CCN(CC)CC1 7.91% [at 1 µM], Fc1ccccc1OCCn1c(=S)[nH]c2ccccc21 -3.96%, Cc1ccc(OCCn2cnc3ccccc32)cc1 -5.3% [at 4.2 µM], CCOc1ccc(OCCn2c(=S)[nH]c3ccccc32)cc1 -9.4% [at 0.26 µM], CCOC(=O)c1c(-c2ccc(C(C)(C)C)cc2)csc1NC(=O)CN1CCN(CC)CC1 2.55% [at 8 µM], COC(=O)C1=C(C)N(Cc2ccc(Br)cc2)C(=S)NC1c1ccc(F)cc1 (centres undefined) 9.62% [at 16 µM], Cc1ccc2c(c1)[nH]c(=S)n2CCOc1ccccc1 1.98%, Cc1ccc(C(C)C)c(OCCn2c(=S)[nH]c3ccccc32)c1 -8.35% [at 0.5 µM], Cc1ccc(OCCn2c(C)nc3ccccc32)cc1 1.77%, S=c1[nH]c2ccccc2n1CCOc1ccc(Cl)cc1 3.89% [at 8 µM], Cc1ccc(OCCn2c(SCCO)nc3ccccc32)c(C(C)C)c1 -2.9% [at 2.1 µM], Cc1ccccc1OCCn1c(=S)[nH]c2ccccc21 -3.77% [at 1 µM]
